An excerpt weighted towards active compounds, which were near 3.4% of everything screened.
NRP1-CendR mod: modulators of CendR peptide binding to NRP-1, primary screen, biochemical, fluorescence polarization, uHTS; Neuropilin-1 (Homo sapiens), O14786; FAM-RPARPAR peptide binding to NRP-1; inhibition, % at 25 µM; 360,000 compounds, 0.85% hits;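 active means inhibition or corrected inhibition above about 18%, plus a signal ratio from 0.5 to 1.5, limit read from the data, passing the limit was not always enough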
ADAM10 inh: human ADAM10 inhibitors, primary screen, biochemical, QFRET, HTS | recombinant ADAM10, EDANS/DABCYL FRET peptide cleavage, 3 h | 370,000 compounds, 0.62% hits | Disintegrin and metalloproteinase domain-containing protein 10 (Homo sapiens), O14672 | inhibition, % at 7 µM | AID 720582, 2013;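 active means inhibition above a per-campaign cutoff equal to the mean of compounds falling between control-based bounds plus 3 SD, cut at about 20% in these data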;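 further: 0% = DMSO wells while the 100% control is not disclosed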
ADAM17 inh: ADAM17 inhibitors, primary screen, biochemical, QFRET. recombinant ADAM17, EDANS/DABCYL FRET peptide cleavage. 370,000 compounds, 0.83% hits. inhibition, % at 6.95 µM. Disintegrin and metalloproteinase domain-containing protein 17 (Homo sapiens), P78536;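 active means inhibition above the mean of compounds lying between control limits plus 3 SD, set per campaign, cut at about 8.5% in these data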;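 further: 0% = DMSO-only wells as the low control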
HGIII-sPLA2 inh: human group III sPLA2 inhibitors, primary screen, biochemical, QFRET, BODIPY PC-A2 liposome substrate; QFRET BODIPY PC-A2 liposome hydrolysis, fluorescence; inhibition, % at 12.2 µM; 370,000 compounds, 0.56% hits; AID 743126, 2013;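 active means inhibition above mean plus 3 SD of compounds lying within the high and low control bounds, cut at about 19% in these data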;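 further: 0% = median of test compound wells and 100% = no enzyme DMSO wells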
proKLK7 act: proKLK7 zymogen activators, primary screen, biochemical, fluorescence intensity. Kallikrein-7 (Homo sapiens), P49862. purified proKLK7, EDANS-DABCYL substrate fluorescence; 100% is mature enzyme control, 0% vehicle. activation, % at 7 µM. 370,000 compounds, 0.9% hits. AID 652039, 2013;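 active means activation above the mean of all tested compounds plus 3 SD, computed per campaign excluding outliers beyond control limits, cut at about 13% in these data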
Target sequence (P49862 whole entry, looked up): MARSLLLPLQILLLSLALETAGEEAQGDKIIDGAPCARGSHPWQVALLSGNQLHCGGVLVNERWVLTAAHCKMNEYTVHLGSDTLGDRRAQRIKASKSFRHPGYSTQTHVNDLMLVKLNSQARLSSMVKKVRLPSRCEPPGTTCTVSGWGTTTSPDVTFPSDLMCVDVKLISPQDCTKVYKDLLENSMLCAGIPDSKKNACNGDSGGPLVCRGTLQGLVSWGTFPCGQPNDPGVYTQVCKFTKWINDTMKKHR
ADAM10 confirm: human ADAM10 inhibitors, confirmation, biochemical, QFRET, triplicate. ADAM10 QFRET peptide cleavage, EDANS fluorescence. 2,100 compounds, 1% hits. shares compounds with ADAM10 inh. inhibition, % at 6.95 µM;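 active means inhibition above about 20% chosen separately for each screening run, limit read from the data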;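 further: 0% = DMSO wells and 100% = marimastat wells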
ADAM17 ctr: ADAM17 inhibitors, counter-screen for ADAM10 exosite inhibitor project, biochemical, QFRET, high throughput; shares compounds with ADAM10 inh; ADAM17 QFRET peptide cleavage, EDANS fluorescence; inhibition, % at 6.95 µM; 2,100 compounds, 0.5% hits; AID 743214, 2013;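 active means mean triplicate inhibition above the solvent-only control wells' mean plus 3 SD, cut at about 12% in these data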;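 further: 0% = DMSO wells and 100% = marimastat wells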
* marks the source's active call; other numbers are inactive results; . = not tested or not shown.

SMILES	NRP1-CendR mod	ADAM10 inh	ADAM17 inh	HGIII-sPLA2 inh	proKLK7 act	ADAM10 confirm	ADAM17 ctr
CN1OC[C@@H]2CN(C(=O)c3ccc(C#N)cc3)[C@H](c3cccc(Br)c3)C[C@@H]21	.	-2	-2	-6	0	.	.
O=C(Nc1ccn(Cc2ccccc2F)n1)c1ccc(COc2ccc(Br)cc2)cc1	1	20*	3	-9	0	5	1
O=[N+]([O-])c1cc(CN2CCN(c3ccccc3)CC2)c(O)c2ncccc12	15	20*	6	9	0	6	1
Cc1cccc(NC(=O)c2nc[nH]c2C(=O)N[C@@H](CCCCNC(=O)OC(C)(C)C)C(=O)OC(C)(C)C)c1	0	33*	12*	-22	-2	11	3
C[C@@H]1CN([C@H](C)CO)C(=O)c2cc(NC(=O)Nc3ccc(C(F)(F)F)cc3)ccc2O[C@H]1CN(C)C(=O)Nc1ccc(F)cc1	6	35*	8	-30	1	8	2
CCC1Sc2ccc(S(=O)(=O)CCC(=O)Nc3c(Cl)cc(OC)cc3OC)cc2NC1=O (stereo not given)	11	20*	6	-32	0	0	0
O=C(NCCc1cccc(F)c1)c1cc2ccccn2n1	.	-9	-5	4	0	.	.
CCCCCCCCN1C(=O)[C@@H](CC(=O)NCc2cccc3ccccc23)C[C@@]2(C(=O)OC)C1=C[C@H](C(C)(C)C)O[C@@H]2C	.	-13	-5	5	-1	.	.
CCOC(=O)c1[nH]c2ccc(C)cc2c1NC(=O)CN1CCCCC1	-4	-52	-20	5	3	.	.
O=C(NO)c1ccc(C(=O)N(C2CCCCC2)C2CCCCC2)cc1	11	30*	4	-34	1	22*	2
CC(C)Cn1c(=O)cc(N2CCN(c3cccc(C(F)(F)F)c3)CC2)[nH]c1=O	.	-2	0	3	.	.	.
COC(=O)[C@H](C(C)C)N1Cc2nnn(Cc3ccccc3)c2-c2ccccc2S1(=O)=O	.	3	2	1	0	.	.
CN1C(=O)C(=O)N2C(=C[C@]3(c4c[nH]c5ccccc45)c4ccccc4N[C@H]23)C1=O	.	-5	-6	-1	.	.	.
Cc1ccc(-c2nnc(N(C)C(=O)c3cccnc3)s2)cn1	4	-3	-2	8	3	.	.
CC(C)CNC(=O)OCc1cn(Cc2cccc(Cl)c2)nn1	.	4	0	6	0	.	.
CC(C)CCNC(=S)Nc1ccccn1	9	-6	1	8	0	.	.
Cc1cc(N2CCN(C(=O)Oc3ccc(C(F)(F)F)cc3)CC2)c2ccccc2n1	.	5	-1	-5	0	.	.
CC(C)(C)OC(=O)NCCCC[C@H](NC(=O)c1nc[nH]c1C(=O)NC(c1ccccc1)c1ccccc1)C(=O)OC(C)(C)C	-10	22*	8	-16	1	14	5
COC(C[C@@H]1O[C@@H]1[C@H](O)[C@H](C)OCc1ccccc1)OC	19	-9	-2	6	0	.	.
O=C(Nc1ccc(Cl)c(Cl)c1)c1ccc(Cn2cc(Cl)cn2)cc1	-4	29*	8	-3	-1	8	2
O=C(Nc1cc(Cl)ccc1-n1cncn1)c1cccc(S(=O)(=O)N2CCOCC2)c1	0	93*	-5	-6	-1	-1	0
CCC(C(=O)Oc1c(C(C)C)cccc1C(C)C)c1ccccc1 (stereo not given)	4	79*	5	3	1	-1	0
Nn1c(SCc2ccc(Br)cc2)nnc1-c1n[nH]c2c1CCC2	.	4	3	-2	0	.	.
COc1ccc(CCNc2oc(COc3ccccc3)nc2C#N)cc1	4	19	6	-17	1	.	.
Cc1ccc2c(c1)/C(=C/c1ccc(F)cc1)C(=O)N2	3	22*	3	-1	-1	1	0
SMILES	NRP1-CendR mod	ADAM10 inh	ADAM17 inh	HGIII-sPLA2 inh	proKLK7 act	ADAM10 confirm	ADAM17 ctr
COc1ccc(CCNC(=O)COc2ccc(S(=O)(=O)NC3CCCCC3)cc2Cl)cc1	-9	23*	7	-46	0	3	1
Cc1ccc2nc(-c3cccs3)oc(=O)c2c1	-1	2	-3	-4	0	.	.
CC1(C(=O)N2CCC(CC3CC(c4cccc(Br)c4)=NO3)(C(=O)NCC3CCCCC3)CC2)CC1 (stereo not given)	0	25*	4	-12	0	0	3
COc1ccc(CNC(=O)[C@@H](Cc2ccccc2)NC(=O)[C@H]2O[C@@H](n3ccc(=O)[nH]c3=O)[C@H](O)[C@@H]2O)cc1	.	-13	-3	2	1	.	.
CCNC(=S)N1CCc2cc(OC)c(OC)cc2C1COc1ccc(OC)cc1 (stereo not given)	-13	4	3	2	0	.	.
CC(C)=CCC/C(C)=C/CN1C(=O)N(c2ccc(F)cc2)[C@H]2C[C@@H](c3ccccc3)[C@@H](C)[C@@H](C(=O)N3CCOCC3)C[C@H]21	.	-5	0	1	0	.	.
COc1ccc(NC(=O)CN2C(=O)C(c3ccccc3)=NC23CCCCCC3)cc1	-6	27*	7	-27	1	0	0
CCOC(=O)[C@@H]1[C@H]2COc3ccc(Br)cc3[C@H]2N2C(=O)N(c3cccc(F)c3)C(=O)[C@]12C	4	20*	5	-6	1	4	1
C[C@@]12C(=O)N(CCc3c[nH]c4ccccc34)CC(=O)N1[C@H]1c3ccccc3OC[C@@H]1[C@@H]2c1ccccc1	-4	22*	8	-74	0	5	2
Cc1cc(C)nc(N/N=C/c2ccccc2OCc2ccc([N+](=O)[O-])cc2)n1	6	28*	1	9	0	2	1

Screening data as filed in PubChem BioAssay.
